Results as given in PubChem BioAssay.
Values joined by “and” are separate entries in the source; they are usually repeats but may differ in a detail not shown here. Identical values can stand only once. Some structures have more than one record in an assay (separate samples or runs), and their calls can disagree. Active and inactive are the calls of the source.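 Rule for the calls, unless noted: active = compounds whose cell count with miR-34 switched on is under 0.7 times the count with it off; inactive = the rest.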

Experiments:
[1] = viability loss with induced miR-34 in A549 – imaging, A549 dox-inducible miR-34, nuclei and caspase counts, primary screen (AID 1347080); conditions: A549 miR-34 inducible, Hoechst nuclei count, 48 h
[2] = MELAS cybrid and Rieske KO viability enhancers – cell-based, MELAS cybrids, Rieske KO mouse fibroblasts, CellTiter-Glo, primary screen (AID 1508586;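 active = mean z-score across replicates of 1.96 or higher in either the MELAS or the Rieske mutant cell line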;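 note: z relative to plate mean and SD of compound and empty wells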); conditions: low glucose
[3] = stronger effect = lower value, cell number ratio, induced over uninduced
[4] = measured here: relative caspase fold change +Dox/-Dox
[5] = measured here: total cells with miR-34 induction, stronger effect = lower value
[6] = measured here: total cells without miR-34 induction
[7] = MELAS cybrid survival, CellTiter-Glo 48 h, stronger effect = higher value
[8] = Rieske KO mouse fibroblast survival, CellTiter-Glo 72 h
Note: test concentration not given here.

Compound	fold change [1, 3]	fold change [1, 4]	cell count [1, 5]	cell count [1, 6]	z-score [2, 7]	z-score [2, 8]
CC(=O)ON=C1C(=O)N(Cc2cc(Cl)ccc2Cl)c2ccc(Cl)cc21	0.848 (inactive)	0.441	7100	8370	-0.0209 (inactive)	1.12
Cc1cc(C)nc(NS(=O)(=O)c2ccc(NC(=S)NC(=O)COc3ccc(Br)cc3Cl)cc2)n1	0.955 (inactive)	1.42	7550	7900	-0.302 (inactive)	-3.08
COc1ccc(-c2cc(=O)c3c(O)cc(OC4OC(COC5OC(C)C(O)C(O)C5O)C(O)C(O)C4O)cc3o2)cc1O (stereo not given)	0.912 (inactive)	0.985	7570	8300	-0.28 (inactive)	0.179
CC1CNc2c(cccc2S(=O)(=O)N[C@@H](CCCN=C(N)N)C(=O)N2CCC(C)CC2C(=O)O)C1 (stereo not given in full)	0.97 (inactive)	0.669	7750	7990	-0.261 (inactive)	-0.0788
CCC(C)C(NC(=O)C(CCC(=O)O)NC(=O)C(CC(C)C)NC(=O)C1CN=C(C(N)C(C)C)S1)C(=O)NC1CCCCNC(=O)C(CC(N)=O)NC(=O)C(CC(=O)O)NC(=O)C(Cc2cnc[nH]2)NC(=O)C(Cc2ccccc2)NC(=O)C(C(C)CC)NC(=O)C(CCCN)NC1=O (stereo not given)	1.05 (inactive)	0.927	7610	7240	-0.25 (inactive)	-0.261
COC(=O)CCSCc1ccc(-c2onc(C)c2NC(=O)OC(C)c2ccccc2Cl)cc1 (stereo not given)	0.847 (inactive)	0.706	6550	7730	-0.226 (inactive)	-0.128
COc1cc(=C2C=c3ccccc3=N2)[nH]c1=Cc1[nH]c(C)cc1C	1.1 (inactive)	0.895	1770	1620	2.25 (active)	-2.31
NC1(C(=O)NC(CCO)c2ccc(Cl)cc2)CCN(c2ncnc3[nH]ccc23)CC1 (stereo not given)	1.01 (inactive)	0.36	7310	7200	-0.334 (inactive)	-0.0673
CN(C)C(CCOc1cccc2ccccc12)c1ccccc1 (stereo not given)	0.873 (inactive)	1.7	6850	7850	-0.416 (inactive)	0.392
O=C(NN=Cc1ccc(O)c(O)c1)c1cc2ccccc2cc1O	0.949 (inactive)	0.497	8120	8550	-0.481 (inactive)	0.559
O=C(NCC(O)CO)c1ccncc1Nc1ccc(I)cc1F (stereo not given)	1.05 (inactive)	0.75	3270	3120	-0.688 (inactive)	-1.18
O=C(NS(=O)(=O)c1ccc(Br)s1)c1ccc(Cl)cc1Cl	0.902 (inactive)	0.488	7360	8160	-0.252 (inactive)	-0.754
Cc1onc(-c2ccccc2Cl)c1C(=O)NC1C(=O)N2C(C(=O)O)C(C)(C)S[C@@H]12 (stereo not given in full)	0.964 (inactive)	0.778	9670	10000	-0.365 (inactive)	0.485
O=C(NNc1nc2cc(F)ccc2n2cccc12)c1cnccn1	0.939 (inactive)	0.345	2180	2330	1.52 (inactive)	-2.55
CC(Cc1cc2c(c(C(N)=O)c1)N(CCCO)CC2)NCCOc1ccccc1OCC(F)(F)F (stereo not given)	0.869 (inactive)	0.814	6950	8000	-0.42 (inactive)	-0.511
Cc1cc(Nc2cc(N3CCN(C)CC3)nc(C=Cc3ccccc3)n2)n[nH]1	1.29 (inactive)	1.19	1120	872	1.43 (inactive)	-2.06
NCCCCCNCC12CC3CC(CC(C3)C1)C2	0.991 (inactive)	0.726	8590	8670	-0.291 (inactive)	-0.0827
CCN1CCN(C(=O)NC(C(=O)NC2C(=O)N3C2SC(C)(C)C3C(=O)O)c2ccccc2)C(=O)C1=O (stereo not given)	0.885 (inactive)	1.67	8860	10000	-0.177 (inactive)	-0.164
Cc1cncc(CN2CCC(=C3c4ccc(Cl)cc4CCc4cccnc43)CC2)c1	1.04 (inactive)	0.52	6230	6000	-0.369 (inactive)	-0.161
CCN1CCN(Cc2ccc(-c3cc4c(NC(C)c5ccccc5)ncnc4[nH]3)cc2)CC1 (stereo not given)	1.04 (inactive)	0.932	3430	3280	-0.0772 (inactive)	0.518
COC1=CC(=O)CC(C)[C@@]12Oc1c(Cl)c(OC)cc(OC)c1C2=O (stereo not given in full)	0.974 (inactive)	0.639	8290	8510	-0.169 (inactive)	-0.138
CCC(Nc1ncnc2nc[nH]c12)c1nc2cccc(F)c2c(=O)n1-c1ccccc1 (stereo not given)	0.873 (inactive)	0.869	6860	7860	-0.15 (inactive)	0.351
CC(=O)SC1CC2=CC(=O)CC[C@]2(C)[C@@H]2CC[C@@]3(C)[C@@H](CC[C@]34CCC(=O)O4)[C@H]12 (stereo not given in full)	0.898 (inactive)	0.8	7310	8140	-0.198 (inactive)	-0.323

Compound	fold change [1, 3]	fold change [1, 4]	cell count [1, 5]	cell count [1, 6]	z-score [2, 7]	z-score [2, 8]
CC1C[C@H]2[C@@H]3CCC4=CC(=O)C=C[C@]4(C)[C@]3(F)C(O)C[C@]2(C)[C@]1(O)C(=O)CO (stereo not given in full)	0.886 (inactive) and 0.91 (inactive)	0.577 and 0.802	5440 and 5070	6140 and 5570	-0.338 (inactive) and -0.534 (inactive)	0.031 and -0.0341
O=C(C=CC=Cc1ccc2c(c1)OCO2)N1CCCCC1	1 (inactive)	0.989	9240	9240	-0.417 (inactive)	0.823
CC(=O)c1cc([N+](=O)[O-])c(Sc2ccc(F)cc2F)s1	0.898 (inactive)	0.374	8140	9060	-0.42 (inactive)	0.533
COCCCOc1cc(CC(CC(N)C(O)CC(C(=O)NCC(C)(C)C(N)=O)C(C)C)C(C)C)ccc1OC (stereo not given)	0.942 (inactive)	0.734	7600	8060	0.18 (inactive)	-0.179
O=C(O)CC1CC(c2ccccc2)=NO1 (stereo not given)	0.969 (inactive)	0.43	8760	9040	-0.328 (inactive)	0.698
CNc1nc(Nc2cnn(C3CCN(C4COC4)CC3F)c2Cl)ncc1C(F)(F)F (stereo not given)	0.967 (inactive)	0.45	8480	8760	-0.354 (inactive)	0.843
O=C1NC(=O)C(=Cc2ccc3nccc(-c4ccncc4)c3c2)S1	0.936 (inactive)	0.601	1700	1820	0.995 (inactive)	-1.12
COc1cccc2c1C(=O)c1c(O)c3c(c(O)c1C2=O)C[C@@](O)(C(=O)CO)CC3O[C@H]1CC(N)C(O)C(C)O1 (stereo not given in full)	0.879 (inactive) and 1.08 (inactive)	1.03 and 0.95	1470 and 1780	1680 and 1650	5.38 (active) and -0.136 (inactive)	4.45 and -2.31
CC1(C)C(O[C@H]2OC(C(=O)O)C(O)C(O)C2O[C@@H]2OC(C(=O)O)C(O)C(O)C2O)CC[C@@]2(C)[C@H]3C(=O)C=C4[C@@H]5C[C@@](C)(C(=O)O)CC[C@]5(C)CC[C@@]4(C)[C@]3(C)CC[C@@H]12 (stereo not given in full)	0.946 (inactive)	0.91	7600	8030	-0.278 (inactive)	-0.114
N#CSc1cc(SC#N)c(N)nc1N	1.07 (inactive)	0.703	1940	1820	-0.481 (inactive)	-2.9
OCC(O)C(O)CO (stereo not given)	0.967 (inactive)	0.463	8430	8720	-0.193 (inactive)	-0.162
COC1CC2CCC(C)[C@@](O)(O2)C(=O)C(=O)N2CCCCC2C(=O)OC(C(C)CC2CCC(O)C(OC)C2)CC(=O)C(C)C=C(C)C(O)C(OC)C(=O)C(C)CC(C)C=CC=CC=C1C (stereo not given in full)	0.994 (inactive)	1.19	4070	4090	0.132	2.33
CC(CCC(=O)O)[C@H]1CC[C@H]2[C@@H]3C(O)C[C@@H]4CC(O)CC[C@]4(C)[C@@H]3CC[C@]12C (stereo not given in full)	0.91 (inactive)	1.28	8880	9760	-0.306 (inactive)	0.756
CC(C)(C)c1cc(C=C(C#N)C(N)=S)cc(C(C)(C)C)c1O	0.89 (inactive)	0.706	3790	4260	-0.383 (inactive)	-0.375
CC1=C(C(=O)O)N2C(=O)C(NC(=O)C(N)c3ccccc3)[C@@H]2SC1 (stereo not given in full)	0.987 (inactive)	0.849	7060	7150	-0.417 (inactive)	0.0723
C=C[C@@]1(C)CC(=O)[C@@]2(O)[C@@]3(C)C(O)CCC(C)(C)[C@@H]3C(O)C(OC(C)=O)[C@@]2(C)O1 (stereo not given in full)	0.968 (inactive)	1.19	8540	8820	0.411 (inactive)	-0.394
N#CC(=Cc1ccc(O)c(O)c1)C(=O)NCc1ccccc1	0.901 (inactive)	1.14	6440	7150	-0.517 (inactive)	0.15
COc1cc(F)c(C(C)C)cc1-c1ccc(C(F)(F)F)cc1CN1C(=O)OC(c2cc(C(F)(F)F)cc(C(F)(F)F)c2)C1C (stereo not given)	0.899 (inactive)	0.917	8290	9220	-0.143 (inactive)	0.372
S=C=Nc1cccc(NC(=S)NCCCCNC(=S)Nc2cccc(N=C=S)c2)c1	0.972 (inactive)	0.614	7440	7650	-0.615 (inactive)	0.0526
O=C(C=Cc1ccc(O)c(O)c1)OC1C[C@@](O)(C(=O)O)CC(O)C1O (stereo not given in full)	0.936 (inactive)	0.802	8020	8570	-0.38 (inactive)	-0.0852
CN1CCc2nc(C(=O)NC3CC(C(=O)N(C)C)CCC3NC(=O)C(=O)Nc3ccc(Cl)cn3)sc2C1 (stereo not given)	0.965 (inactive)	0.478	8860	9180	-0.402 (inactive)	-0.373
CN(C)c1cc(NC(=O)CNC(C)(C)C)c(O)c2c1C[C@H]1C[C@H]3C(N(C)C)C(=O)C(C(N)=O)=C(O)[C@@]3(O)C(=O)C1=C2O (stereo not given in full)	0.917 (inactive)	1.11	8200	8950	-0.43 (inactive)	0.225
